Experimental data published in the supplement of paper PMC10849652.
The full data set covers some 7,900 targets. This sample favours those with a hit. About 0.6% of all pairs of compound and target were hits. Unmarked numbers belong to inactive results.

Each target was assayed with NC1(c2ccc(-c3nc4ccn5c(=O)[nH]nc5c4cc3-c3ccccc3)cc2)CCC1 (assay: log2 fold change, soluble protein after heating vs DMSO (PISA); higher = thermal stabilisation; K562 cells, 10 uM, 30 min; active = over 0.2 and 3.5 SD of the protein, either way, in both replicates (recomputed)).
In short: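 Thermal stability values are relative to control samples and come from duplicates. They are expressed as log2 fold changes. For measurement, K562 cells (2×10^6 cells/mL) received 10 μM compound for 30 min, and aliquots were heated for 3 min over 48°C-58°C, pooled, and extracted at 4°C in PBS with 0.5% NP-40. Soluble protein, the supernatant after 21,000xg for 90 min, was quantified by TMTpro 16plex LC-MS/MS with equalised channel sums.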

Chain of UniProt Q8NFV4 (Q8NFV4 whole entry, looked up): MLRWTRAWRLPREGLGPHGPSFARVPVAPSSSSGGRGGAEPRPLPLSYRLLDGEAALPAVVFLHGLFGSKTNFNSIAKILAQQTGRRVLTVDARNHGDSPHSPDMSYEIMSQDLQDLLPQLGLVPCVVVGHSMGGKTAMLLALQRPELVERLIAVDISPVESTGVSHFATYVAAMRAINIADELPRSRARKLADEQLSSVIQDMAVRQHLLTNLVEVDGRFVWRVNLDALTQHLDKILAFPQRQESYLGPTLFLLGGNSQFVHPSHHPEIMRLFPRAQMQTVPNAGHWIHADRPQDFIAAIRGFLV
Chain of UniProt Q9NWX5 (Q9NWX5 whole entry, looked up): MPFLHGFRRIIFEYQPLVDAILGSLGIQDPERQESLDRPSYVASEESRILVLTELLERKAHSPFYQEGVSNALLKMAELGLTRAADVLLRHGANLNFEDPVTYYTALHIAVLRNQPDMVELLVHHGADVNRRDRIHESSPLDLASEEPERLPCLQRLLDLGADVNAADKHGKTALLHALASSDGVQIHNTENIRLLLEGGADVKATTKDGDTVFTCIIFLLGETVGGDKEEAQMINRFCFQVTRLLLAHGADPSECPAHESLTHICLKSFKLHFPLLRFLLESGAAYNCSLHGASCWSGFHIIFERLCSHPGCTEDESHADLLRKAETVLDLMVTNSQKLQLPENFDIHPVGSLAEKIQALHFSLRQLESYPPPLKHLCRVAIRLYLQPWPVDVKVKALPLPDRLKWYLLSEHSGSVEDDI
Chain of UniProt O00170 (O00170 whole entry, looked up): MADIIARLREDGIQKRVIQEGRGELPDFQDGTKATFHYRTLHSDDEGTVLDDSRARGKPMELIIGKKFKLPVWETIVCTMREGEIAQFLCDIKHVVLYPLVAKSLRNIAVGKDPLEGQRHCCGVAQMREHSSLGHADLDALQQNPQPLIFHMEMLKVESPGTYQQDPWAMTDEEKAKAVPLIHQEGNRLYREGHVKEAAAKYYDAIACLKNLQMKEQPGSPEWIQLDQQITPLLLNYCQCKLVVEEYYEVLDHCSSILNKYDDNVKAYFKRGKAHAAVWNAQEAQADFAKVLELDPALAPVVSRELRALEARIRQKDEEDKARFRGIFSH
Chain of UniProt Q4L235 (Q4L235 whole entry, looked up): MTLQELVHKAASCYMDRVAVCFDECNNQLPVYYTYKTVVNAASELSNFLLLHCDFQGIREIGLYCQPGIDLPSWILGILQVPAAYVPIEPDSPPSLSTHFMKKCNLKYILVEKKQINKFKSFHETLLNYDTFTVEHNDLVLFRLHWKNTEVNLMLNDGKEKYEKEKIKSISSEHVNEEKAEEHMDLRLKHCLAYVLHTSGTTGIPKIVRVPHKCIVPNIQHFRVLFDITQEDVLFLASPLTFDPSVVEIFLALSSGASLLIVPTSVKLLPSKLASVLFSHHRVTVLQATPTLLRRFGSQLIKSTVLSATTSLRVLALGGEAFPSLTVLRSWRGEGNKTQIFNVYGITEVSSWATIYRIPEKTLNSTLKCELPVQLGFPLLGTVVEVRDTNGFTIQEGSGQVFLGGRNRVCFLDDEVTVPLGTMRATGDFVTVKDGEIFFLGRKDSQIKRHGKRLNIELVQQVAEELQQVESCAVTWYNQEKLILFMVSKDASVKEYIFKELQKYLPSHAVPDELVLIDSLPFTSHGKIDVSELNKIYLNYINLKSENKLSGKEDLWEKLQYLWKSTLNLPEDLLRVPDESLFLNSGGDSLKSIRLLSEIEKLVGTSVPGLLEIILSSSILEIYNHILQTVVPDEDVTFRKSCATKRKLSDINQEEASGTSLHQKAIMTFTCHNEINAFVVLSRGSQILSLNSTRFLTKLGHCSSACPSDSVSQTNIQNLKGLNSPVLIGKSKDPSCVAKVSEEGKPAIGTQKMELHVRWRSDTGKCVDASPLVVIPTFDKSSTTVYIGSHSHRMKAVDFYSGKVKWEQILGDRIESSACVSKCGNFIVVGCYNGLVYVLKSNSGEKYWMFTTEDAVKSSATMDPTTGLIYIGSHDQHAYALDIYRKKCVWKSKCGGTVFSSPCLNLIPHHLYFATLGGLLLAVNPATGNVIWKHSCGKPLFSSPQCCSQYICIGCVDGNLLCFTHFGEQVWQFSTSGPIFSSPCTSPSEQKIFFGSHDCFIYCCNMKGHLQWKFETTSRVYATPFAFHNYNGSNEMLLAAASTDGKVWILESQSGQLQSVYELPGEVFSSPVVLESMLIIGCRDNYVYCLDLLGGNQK
Chain of UniProt P78363 (P78363 whole entry, looked up): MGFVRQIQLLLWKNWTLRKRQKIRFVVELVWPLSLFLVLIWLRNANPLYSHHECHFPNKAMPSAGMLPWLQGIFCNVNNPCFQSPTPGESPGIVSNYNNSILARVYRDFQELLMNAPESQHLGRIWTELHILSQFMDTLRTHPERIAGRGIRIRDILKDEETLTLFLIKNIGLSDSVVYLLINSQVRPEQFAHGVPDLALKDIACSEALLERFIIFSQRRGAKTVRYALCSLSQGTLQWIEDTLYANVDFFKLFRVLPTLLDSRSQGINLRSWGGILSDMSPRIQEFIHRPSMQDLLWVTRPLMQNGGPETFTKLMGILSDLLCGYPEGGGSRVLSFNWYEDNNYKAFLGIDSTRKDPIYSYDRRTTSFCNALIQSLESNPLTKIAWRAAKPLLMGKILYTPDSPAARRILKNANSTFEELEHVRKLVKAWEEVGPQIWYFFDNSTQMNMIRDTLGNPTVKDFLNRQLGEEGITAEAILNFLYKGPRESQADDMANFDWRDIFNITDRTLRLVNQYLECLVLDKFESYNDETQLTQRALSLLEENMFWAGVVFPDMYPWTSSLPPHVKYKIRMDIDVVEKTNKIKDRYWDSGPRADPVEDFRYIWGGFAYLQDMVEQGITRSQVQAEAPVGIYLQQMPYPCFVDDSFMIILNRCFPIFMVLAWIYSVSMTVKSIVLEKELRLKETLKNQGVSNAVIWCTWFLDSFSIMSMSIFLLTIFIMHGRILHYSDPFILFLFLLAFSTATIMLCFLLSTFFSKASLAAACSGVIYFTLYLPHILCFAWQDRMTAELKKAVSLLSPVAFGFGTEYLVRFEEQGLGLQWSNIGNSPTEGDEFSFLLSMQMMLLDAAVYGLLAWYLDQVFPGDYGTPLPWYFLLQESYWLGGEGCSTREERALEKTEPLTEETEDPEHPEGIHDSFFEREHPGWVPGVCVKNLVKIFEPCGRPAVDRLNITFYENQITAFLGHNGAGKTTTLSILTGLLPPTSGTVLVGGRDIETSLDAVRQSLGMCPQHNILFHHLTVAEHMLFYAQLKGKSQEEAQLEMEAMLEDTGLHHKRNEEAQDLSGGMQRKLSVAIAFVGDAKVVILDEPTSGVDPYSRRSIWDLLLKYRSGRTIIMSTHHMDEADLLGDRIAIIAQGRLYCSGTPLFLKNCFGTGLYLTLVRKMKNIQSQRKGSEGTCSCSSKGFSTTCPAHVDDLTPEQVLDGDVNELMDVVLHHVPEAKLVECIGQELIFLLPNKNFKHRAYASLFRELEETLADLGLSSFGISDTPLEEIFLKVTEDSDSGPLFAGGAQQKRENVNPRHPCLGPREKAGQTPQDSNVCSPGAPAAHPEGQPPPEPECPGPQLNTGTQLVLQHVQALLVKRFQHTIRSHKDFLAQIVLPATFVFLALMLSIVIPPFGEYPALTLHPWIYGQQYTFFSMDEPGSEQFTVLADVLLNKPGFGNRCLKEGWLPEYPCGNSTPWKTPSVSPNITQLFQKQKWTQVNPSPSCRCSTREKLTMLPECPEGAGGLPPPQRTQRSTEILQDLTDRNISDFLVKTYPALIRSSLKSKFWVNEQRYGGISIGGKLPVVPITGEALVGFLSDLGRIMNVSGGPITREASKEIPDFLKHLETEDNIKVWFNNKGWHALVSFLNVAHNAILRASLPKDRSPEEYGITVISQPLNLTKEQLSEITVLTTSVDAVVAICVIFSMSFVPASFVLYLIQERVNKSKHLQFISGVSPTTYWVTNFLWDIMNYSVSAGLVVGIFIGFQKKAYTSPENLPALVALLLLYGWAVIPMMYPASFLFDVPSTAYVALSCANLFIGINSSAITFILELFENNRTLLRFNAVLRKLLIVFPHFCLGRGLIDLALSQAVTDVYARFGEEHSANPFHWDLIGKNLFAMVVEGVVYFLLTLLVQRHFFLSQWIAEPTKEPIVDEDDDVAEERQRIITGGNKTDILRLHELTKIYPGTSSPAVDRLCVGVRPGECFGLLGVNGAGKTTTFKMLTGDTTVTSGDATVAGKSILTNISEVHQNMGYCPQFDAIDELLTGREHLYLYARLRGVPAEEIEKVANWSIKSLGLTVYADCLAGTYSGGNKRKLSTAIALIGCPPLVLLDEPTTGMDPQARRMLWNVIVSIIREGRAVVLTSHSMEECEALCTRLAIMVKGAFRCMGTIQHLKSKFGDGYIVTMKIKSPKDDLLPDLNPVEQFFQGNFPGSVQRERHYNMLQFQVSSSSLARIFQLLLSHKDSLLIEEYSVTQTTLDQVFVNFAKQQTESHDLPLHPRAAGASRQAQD
Chain of UniProt O00244 (O00244 whole entry, looked up): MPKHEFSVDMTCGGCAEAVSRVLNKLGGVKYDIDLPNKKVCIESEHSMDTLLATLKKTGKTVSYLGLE
Chain of UniProt P53367 (P53367 whole entry, looked up): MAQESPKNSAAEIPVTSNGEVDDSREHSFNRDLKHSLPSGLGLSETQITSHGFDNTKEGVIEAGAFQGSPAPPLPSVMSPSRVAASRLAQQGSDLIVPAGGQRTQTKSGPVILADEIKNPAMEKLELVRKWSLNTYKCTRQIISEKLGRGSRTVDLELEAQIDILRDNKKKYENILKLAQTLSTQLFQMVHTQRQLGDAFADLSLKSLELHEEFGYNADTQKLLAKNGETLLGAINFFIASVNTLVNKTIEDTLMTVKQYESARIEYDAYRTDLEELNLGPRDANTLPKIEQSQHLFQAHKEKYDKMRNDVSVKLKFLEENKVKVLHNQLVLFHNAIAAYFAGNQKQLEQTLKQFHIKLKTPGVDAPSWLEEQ
Chain of UniProt P24666 (P24666 whole entry, looked up): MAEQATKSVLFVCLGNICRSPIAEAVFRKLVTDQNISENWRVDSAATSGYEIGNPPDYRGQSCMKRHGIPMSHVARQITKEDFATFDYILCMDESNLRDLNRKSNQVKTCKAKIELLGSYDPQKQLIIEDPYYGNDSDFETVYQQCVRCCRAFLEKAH

Target	log2 fold change
BSCL2 isoform 4 (UniProt Q96G97)	-0.013
ARL3 (UniProt P36405)	-0.051
ABCA4 (UniProt P78363)	0.061
ALG14 (UniProt Q96F25)	-0.118
AFDN isoform 5 (UniProt P55196)	-0.099
AP2M1 (UniProt Q96CW1)	0.012
ASB6 (UniProt Q9NWX5)	-0.216
ATOX1 (UniProt O00244)	-0.032
ADPRH (UniProt P54922)	-0.178
ADAMTS5 (UniProt Q9UNA0)	0.074
AASDH (UniProt Q4L235)	-0.12
ATP7B (UniProt P35670)	-0.111
ATRN (UniProt O75882)	-0.073
BRD3 (UniProt Q15059)	0.017
ACP1 (UniProt P24666)	-0.002
ATXN3 isoform 1 (UniProt P54252)	-0.137
ARRDC1 (UniProt Q8N5I2)	-0.06
ACTBL2 (UniProt Q562R1)	1.54 (active)
AIP (UniProt O00170)	-0.128
ARHGAP25 isoform 4 (UniProt P42331)	-0.181
ABHD11 (UniProt Q8NFV4)	-0.139
ATF1 (UniProt P18846)	0.063
ARFIP1 isoform 2 (UniProt P53367)	-0.147
